Results reported in PubChem BioAssay AID1645860 (Buhrlage Lab, Dana-Farber Cancer Institute and Novartis …, 2021).
Hit rate of the full screen: of about 47,000 compounds, about 2,500 (5.3%) were called active. No stated cut-off is given here; in the data, active means inhibition above about 30%; inactive means the rest. For the sample, actives were picked, then their nearest neighbours and some compounds at random.

Each molecule was assayed against Ubiquitin carboxyl-terminal hydrolase 30 (Homo sapiens) (UniProt Q70CQ3) (assay: blocks human USP30 ubiquitin-rhodamine cleavage (AID 1645860)). Settings: purified USP30, Ub-rhodamine cleavage fluorescence; at 25 µM; active compounds read high.
Chain of Ubiquitin carboxyl-terminal hydrolase 30 (Homo sapiens) (Q70CQ3 whole entry, looked up): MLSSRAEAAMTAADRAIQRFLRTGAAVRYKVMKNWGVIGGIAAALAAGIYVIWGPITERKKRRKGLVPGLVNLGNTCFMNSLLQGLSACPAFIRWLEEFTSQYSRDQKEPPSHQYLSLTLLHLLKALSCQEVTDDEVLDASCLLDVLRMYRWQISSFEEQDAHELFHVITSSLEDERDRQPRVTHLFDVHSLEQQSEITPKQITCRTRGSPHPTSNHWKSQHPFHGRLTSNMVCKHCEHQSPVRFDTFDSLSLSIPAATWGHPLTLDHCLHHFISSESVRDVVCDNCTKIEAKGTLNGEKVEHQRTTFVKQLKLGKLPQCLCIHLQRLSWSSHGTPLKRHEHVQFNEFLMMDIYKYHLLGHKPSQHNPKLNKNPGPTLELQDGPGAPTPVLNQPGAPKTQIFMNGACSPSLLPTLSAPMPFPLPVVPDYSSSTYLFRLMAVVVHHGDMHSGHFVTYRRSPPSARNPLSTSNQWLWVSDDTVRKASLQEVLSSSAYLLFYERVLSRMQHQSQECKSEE
`CC(C)N(C(=O)CSc1nc2ccc([N+](=O)[O-])cc2s1)C(C)C` was tested, and the inhibition was -147% (inactive).
With `CC1=C(c2ccc(C)cc2)S(=O)(=O)NC1=NCc1cccc(Br)c1` the inhibition was 3.77% (inactive).
For `Fc1cc(F)cc(CNc2cc(-n3ccnc3)ncn2)c1`, the inhibition was 0.587% (inactive).
With `Cc1cccc(NC(=O)c2cccn2Cc2noc(C3CC3)n2)n1` the inhibition was -19.2% (inactive).
With `Cc1oc(-c2ccccc2)nc1C(=O)N(C)Cc1cccc(Cl)c1Cl` the inhibition was -7.53% (inactive).
With `O=C(Nc1ccc(C(F)(F)F)cc1)N1CCc2[nH]cnc2C1c1ccncc1` (stereo unspecified) the inhibition was 13% (inactive).
In the case of `O=C1C(O)=C(c2ccc(O)c(O)c2)C(=O)C(O)=C1c1ccccc1`, the inhibition is reported as 50.5% (active).
In the case of `O=C(Cc1cccc2ccccc12)Nc1nc2ccc(F)cc2s1`, the inhibition is reported as 53.9% (active).
For `CC(=O)Nc1ccc(S(=O)(=O)NCc2ccc(C(=O)NCc3ccc(C)cc3)cc2)cc1`, the inhibition was -1.25% (inactive).
For `COc1ccc2c(Sc3ccccc3)c(C(=O)NCc3ccc4c(c3)OCO4)[nH]c2c1`, the inhibition was 7.37% (inactive).
For `Cc1nc2ccccc2c(=O)n1CC(=O)N1CCCc2ccccc21`, the inhibition was 17.4% (inactive).
In the case of `O=C(CSc1ncnc2c1oc1ccccc12)NC1CCCC1`, the inhibition is reported as 29.2% (inactive).
With `Cc1c(C)n2c(SCC(=O)N(C)c3ccccc3)nnc2[nH]c1=O` the inhibition was 6.75% (inactive).
With `O=C(COC(=O)c1ccc2[nH]c3c(c2c1)CCCC3)Nc1ccc(N2CCOCC2)cc1` the inhibition was -55.7% (inactive).
With `CCN1CCC2(CC1)OC(=O)C(C)=C2C(=O)NCc1ccccc1OC` the inhibition was 3.07% (inactive).
With `CCN1CCCCC12Cc1ccccc1CN(S(C)(=O)=O)C2` (stereo unspecified) the inhibition was 1.88% (inactive).
With `CCN1CCN(C(=O)c2cnn(-c3cc(-c4nc(C5CC5)no4)ccn3)c2C)CC1` the inhibition was 1.81% (inactive).
`COCCN1CC(C(=N)N)C(=O)NC1=O` (stereo unspecified) was tested, and the inhibition was -45.1% (inactive).
For `CN(C(=O)CSCc1nc(-c2ccc(F)cc2)no1)c1ccc(F)cc1`, the inhibition was -1.42% (inactive).
`CC(C)[C@H](NC(=O)N1CCn2c1nc1ccccc12)C(=O)NC1CC1` was tested, and the inhibition was 16% (inactive).
With `O=C(Nc1ccc(N2CCN(c3ccccc3)C2=O)nc1)c1ccc2c(c1)OCO2` the inhibition was -9.55% (inactive).
With `Cc1c(-c2noc(-c3cccc(N(C)C)c3)n2)nnn1Cc1cccc(F)c1` the inhibition was -2.61% (inactive).
In the case of `Cc1cc(=O)n(CC(=O)NCc2ccccc2)c(N2CCCC2)n1`, the inhibition is reported as 0.241% (inactive).
For `CCCCOc1ccc(C(=O)Nc2ccc3c(c2)CCC(=O)N3CCC)cc1`, the inhibition was 46.1% (active).
`C=C1CCC2[C@](C)(CCC[C@]2(C)C(=O)OC)[C@H]1CCc1ccoc1C[N+](C)(C)Cc1ccccc1` (stereo partly specified) was tested, and the inhibition was 72.7% (active).
In the case of `Cn1nnc2c1CCN(C(=O)C1CCC1)C2COCc1ccccc1` (stereo unspecified), the inhibition is reported as -10.7% (inactive).
With `Cc1ccc(NC(=O)C(OC(=O)c2ccc(S(=O)(=O)N3CCCC3)cc2)c2ccccc2)cc1` (stereo unspecified) the inhibition was 0.818% (inactive).
`COc1cccc(O[C@@H]2C[C@@H](NC(=O)C3CCOCC3)[C@H](O)[C@H]2O)c1` was tested, and the inhibition was 7.84% (inactive).
With `O=C(Nc1ccc2sc(NC(=O)C3CCCCC3)nc2c1)NC1CCCC1` the inhibition was 0.0388% (inactive).
`Cc1ccc(NC(=O)CCOc2ccccc2)cc1S(=O)(=O)Nc1ccccc1Cl` was tested, and the inhibition was 30.4% (active).
`O=C(Nc1ccc(Cl)cc1F)c1cc(-c2ccccn2)n[nH]1` was tested, and the inhibition was 12.6% (inactive).
In the case of `Cc1cccc(-c2cccc(C3CCCN(C(=O)c4cnccn4)C3)n2)c1` (stereo unspecified), the inhibition is reported as -38% (inactive).
With `COc1cccc(NC(=O)Cn2c(C)cc(C)c2-c2nc(C(C)C)no2)c1` the inhibition was -10.3% (inactive).
`O=C(Nc1cccc(-c2cccc(F)c2)c1)C1CCN(Cc2cccc3c2OCO3)CC1` was tested, and the inhibition was 36.9% (active).
In the case of `CCC(C(=O)Nc1ccc(-c2cn3cccnc3n2)cc1)c1ccccc1` (stereo unspecified), the inhibition is reported as -89.6% (inactive).
In the case of `O=c1c2[nH]c3ccc(Cl)cc3c2ncn1Cc1cccnc1`, the inhibition is reported as -14.2% (inactive).
With `COc1ccc(C2(C(=O)Nc3cccnc3)CCOCC2)cc1` the inhibition was -2.08% (inactive).
For `COc1ccccc1OCc1nc(C)c(C(C)=O)s1`, the inhibition was 6.92% (inactive).
In the case of `COC(=O)COc1cccc2c(=O)n(CC(=O)N3CCc4ccccc43)ccc12`, the inhibition is reported as 37% (active).
In the case of `O=C(O)c1ccc(S(=O)(=O)N2CCC(Cc3ccccc3)CC2)cc1`, the inhibition is reported as -5.01% (inactive).
With `COc1ccc(CNC(=O)c2ccccc2-c2ncc(-c3ccccc3)o2)cc1` the inhibition was -5.92% (inactive).
In the case of `Cc1ccc2c(c1)C(c1ccccc1)N(C(=O)c1ccc(S(=O)(=O)N3CCOCC3)cc1)CC(=O)N2` (stereo unspecified), the inhibition is reported as 32.4% (active).
For `Cc1nn(-c2ccccc2)c(C)c1S(=O)(=O)N1CCN(c2ccccn2)CC1`, the inhibition was -17.2% (inactive).
With `O=C(CN1C(=O)C2CCCC2=Nc2ccccc21)Nc1ccc(F)cc1F` (stereo unspecified) the inhibition was 32.2% (active).
`O=C(C1CCCCC1)N1CCC(c2nc3c(nnn3Cc3cccc(F)c3)c(=O)[nH]2)CC1` was tested, and the inhibition was 19.3% (inactive).
In the case of `CCCC(=O)Nc1nc2ccc(CCC(=O)NCc3ccc(F)cc3)cc2s1`, the inhibition is reported as -10.2% (inactive).
`COc1ccccc1N(Cc1nc2nc(C)cc(C)n2n1)C(=O)c1ccccc1` was tested, and the inhibition was -0.203% (inactive).
With `COc1cccc(NS(=O)(=O)c2ccc(-c3coc(C)n3)cc2)c1` the inhibition was -18.4% (inactive).
With `CNc1nc2c(c(=O)n1C)CN(S(=O)(=O)c1ccccc1)CC2` the inhibition was 11.5% (inactive).
`Cc1ccc(-c2noc(-c3cccc(OCC(=O)N(C)C)c3)n2)cc1` was tested, and the inhibition was 53.1% (active).
With `CCN(CC)c1ccc(C2C3=C(CC(C)(C)CC3=O)Nc3ccccc3N2C(=O)Cc2ccccc2)cc1` (stereo unspecified) the inhibition was -64.2% (inactive).
For `O=C(CN(Cc1ccccc1Cl)S(=O)(=O)c1ccccc1F)NC(c1ccccc1)c1ccccc1`, the inhibition was 33.4% (active).
`Cc1nc(Nc2ccc(NC(=O)c3ccco3)cc2)cc(N2CCCCC2)n1` was tested, and the inhibition was -38.5% (inactive).
For `COc1ccc(C)cc1NC(=O)Cn1c(=O)nc(N(C)c2ccccc2)c2ccccc21`, the inhibition was 0.767% (inactive).
`Cc1nc(-c2cccc(NC(=O)C3CCN(c4ccccc4)C3=O)c2)no1` (stereo unspecified) was tested, and the inhibition was 42.5% (active).
With `CCc1nc(SCC(=O)Nc2cc(Cl)ccc2Cl)c2oc3ccccc3c2n1` the inhibition was 20% (inactive).
